“And” between values parts separate entries of the source, which are not always exact repeats. Identical values can stand only once. Results filed as inconclusive are left out. Where a structure was tested more than once in an assay, its records may differ in their call. The source made the active and inactive calls. Rule for the calls, unless noted: active = hit-call score of the fitted dose curve at least 0.9, where 1 is the maximum; inactive = score below 0.9.
Experiments:
[1] = IUF_NPC2c_oligodendrocyte_migration_120hr: Leibniz Research Institute for Environmental Medicine (IUF) 120-hour Neural Progenitor Cell Migration Assay for Oligodendrocyte Migration (NPC2c) (AID 2284297);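 note: O4-positive oligodendrocyte migration distance divided by radial glia migration distance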
Procedure, shortened: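 Using fetal brain neural progenitor spheres differentiating in N2 medium at 37C, compounds were present for 120 h. Oligodendrocyte migration distance, normalized to radial glia migration, was measured from imaged O4 staining.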

[2] = IUF_NPC2a_radial_glia_migration_120hr: Leibniz Research Institute for Environmental Medicine (IUF) 120-hour Neural Progenitor Cell Migration Assay for Radial Glia Migration (NPC2a) (AID 2284298)
Procedure, shortened: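 Exposure of 0.3 mm primary hNPC spheres runs day 0 to 120 h with a half-volume medium change at day 3. Fixed cells get Hoechst staining; high-content analysis of nuclear positions yields radial glia migration distance per well, compared against DMSO controls.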

[3] = IUF_NPC2b_neuronal_migration_120hr: Leibniz Research Institute for Environmental Medicine (IUF) 120-hour Neural Progenitor Cell Migration Assay for Neuron Migration (NPC2b) (AID 2284300)
Procedure, shortened: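 Fetal human NPC spheres migrate on PDL/laminin during 120 h compound treatment; neuronal migration distance, glia-normalized, scored versus DMSO control.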

[4] = IUF_NPC3_neuronal_differentiation_120hr: Leibniz Research Institute for Environmental Medicine (IUF) 120-hour Neuronal Differentiation Assay (NPC3) (AID 2284301)
Procedure, shortened: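 Primary human fetal neural progenitor spheres (GW 16-19, 0.3 mm) plated on poly-D-lysine/laminin in N2 medium, exposed from day 0 for 120 h with half-medium refresh at day 3. TUBB3+ cells as percent of Hoechst nuclei in migration area; DMSO baseline.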

[5] = IUF_NPC5_oligodendrocyte_differentiation_120hr: Leibniz Research Institute for Environmental Medicine (IUF) 120-hour Oligodendrocyte Differentiation Assay (NPC5) (AID 2284304; active = hit-call score of the fitted dose curve at least 0.9, where 1 is the maximum;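 note: primary human fetal neural progenitor spheres plated to migrate and differentiate; share of O4-positive cells among Hoechst nuclei found by CNN image analysis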)
Procedure, shortened: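 After plating on poly-D-lysine/laminin, fetal-derived hNPC spheres differentiated for 120 h at 37C in compound-containing N2 medium, refreshed by half on day 3. O4 immunostaining over Hoechst nuclei in the migration zone gave oligodendrocyte percentage relative to DMSO.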

[6] = IUF_NPC4_neurite_area_120hr: Leibniz Research Institute for Environmental Medicine (IUF) 120-hour Neuronal Morphology Assay for Neurite Area (NPC4) (AID 2284305; active = hit-call score of the fitted dose curve at least 0.9, where 1 is the maximum)
Procedure, shortened: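 Human fetal cortex-derived neural progenitor spheres (0.3 mm, GW 16-19) plated on poly-D-lysine/laminin in N2 differentiation medium and exposed from day 0 for 120 h across 7 concentrations plus solvent control. Neurite area is mean pixel area per TUBB3-positive neuron via skeletonization, analysed relative to DMSO.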

[7] = IUF_NPC2-5_cytotoxicity_72hr: Cytotoxicity Assessment at 72 hours in the Leibniz Research Institute for Environmental Medicine (IUF) Neural Progenitor Cell Migration and Differentiation Assay for Cytotoxicity (NPC2-5) (AID 2284306; active = hit-call score of the fitted dose curve at least 0.9, where 1 is the maximum;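 note: LDH release into supernatant measured by resorufin fluorescence marking membrane damage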)
Procedure, shortened: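 Human fetal (GW 16-19) neural progenitor spheres, 0.3 mm, plated on poly-D-lysine/laminin in N2 differentiation medium and exposed from day 0 to 7 concentrations plus solvent control (DMSO ≤0.1%). LDH-dependent resazurin-to-resorufin fluorescence in supernatant at 72 h.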

[8] = IUF_NPC2-5_cell_number_120hr: Cell Number Assessment at 120 hours in the Leibniz Research Institute for Environmental Medicine (IUF) Neural Progenitor Cell Migration and Differentiation Assay (NPC2-5) (AID 2284308);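 note: count of Hoechst-stained nuclei in migration zone around plated human neural progenitor spheres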
Procedure, shortened: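 Seven-point serial dilutions plus solvent control were applied to plated 0.3 mm hNPC spheres at differentiation start, with medium half-replaced at day 3. Nuclei positive for Hoechst in the migration zone were enumerated at 120 h.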

[9] = read-out: TIMP metallopeptidase inhibitor 2 (TIMP2), TIMP2 (gene 7077); assay: BSK_hDFCGF_TIMP2: BioMAP Diversity Plus: hDFCGF Assay for TIMP metallopeptidase inhibitor 2 (TIMP2) Biomarker Activity (AID 2284289); settings: primary human foreskin fibroblasts
Procedure, shortened: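 Primary human foreskin fibroblasts in the hDFCGF system, dosed for 24 h; TIMP-2 level measured by ELISA, fitted in the positive direction against DMSO; cytotoxicity checked in parallel by sulforhodamine B total protein staining.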

[10] = read-out: Interleukin-1 alpha (IL1a), IL1A (gene 3552); assay: BSK_IMphg_IL1a: BioMAP Diversity Plus: IMphg Assay for Interleukin-1 alpha (IL1a) Biomarker Activity (AID 2284290); settings: primary human endothelial cells with macrophages
Procedure, shortened: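 Human venular endothelial cells co-cultured with macrophages, IMphg system. IL-1α is measured by ELISA 24 h after dosing and fitted in the positive direction against DMSO. Cytotoxicity is assessed by SRB staining of parallel cultures.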

[11] = read-out: E-selectin (Homo sapiens) (UniProt P16581); assay: BSK_IMphg_ESelectin: BioMAP Diversity Plus: IMphg Assay for Eselectin Biomarker Activity (AID 2284291); settings: primary human endothelial cells with macrophages
Procedure, shortened: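 Human venular endothelial cell–macrophage co-culture, E-selectin measured by ELISA 24 h after chemical dosing. Signal fitted in the positive direction against DMSO as negative control and baseline.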

[12] = BSK_IMphg_SRB: Viability Assessment in the BioMAP Diversity Plus: IMphg Assay (AID 2284292); settings: primary human endothelial cells with macrophages;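 note: measured one day after compound addition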
Procedure, shortened: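 Human venular endothelial cells with macrophages, 24 h after chemical dosing; total protein by 0.1% SRB staining after 10% TCA fixation, read at 560 nm. Positive-direction fitting versus DMSO baseline.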

[13] = read-out: Macrophage colony-stimulating factor (MCSF), CSF1 (gene 1435); assay: BSK_IMphg_MCSF: BioMAP Diversity Plus: IMphg Assay for Macrophage colony-stimulating factor (MCSF) Biomarker Activity (AID 2284293); settings: primary human endothelial cells with macrophages
Procedure, shortened: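 Co-culture of human venular endothelial cells and macrophages, 24 hours of chemical exposure. M-CSF quantified by ELISA, with parallel SRB total-protein staining for cytotoxicity; activity fitted relative to DMSO.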

[14] = read-out: Interleukin-10 (IL10), IL10 (gene 3586); assay: BSK_IMphg_IL10: BioMAP Diversity Plus: IMphg Assay for Interleukin-10 (IL10) Biomarker Activity (AID 2284294); settings: primary human endothelial cells with macrophages
Procedure, shortened: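 Human venular endothelial cells cocultured with macrophages, dosed 24 h; IL-10 measured by ELISA, activity relative to DMSO. Cytotoxicity assessed in parallel cultures by sulforhodamine B total-protein staining.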

[15] = BSK_IMphg_SRB.Mphg: Macrophage Viability Assessment in the BioMAP Diversity Plus: IMphg Assay (AID 2284295); settings: primary human endothelial cells with macrophages
Procedure, shortened: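 Venular endothelial cells co-cultured with macrophages, read 24 h after dosing. Total protein measured by 0.1% SRB staining after 10% TCA fixation, absorbance at 560 nm. Fitted in positive direction against DMSO baseline.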

[16] = read-out: Thrombomodulin, THBD (gene 7056); assay: BSK_LPS_Thrombomodulin: BioMAP Diversity Plus: LPS Assay for Thrombomodulin Biomarker Activity (AID 2284296); settings: primary human HUVEC with PBMC
Procedure, shortened: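 Human umbilical vein endothelial cells co-cultured with PBMC and stimulated with LPS; cell-surface thrombomodulin measured by ELISA 24 hours after compound. Gain or loss versus DMSO; cytotoxicity checked by SRB staining in parallel cultures.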

CD69, CD69 (gene 969) = assay: BSK_LPS_CD69: BioMAP Diversity Plus: LPS Assay for CD69 Biomarker Activity (AID 2284303); settings: primary human HUVEC with PBMC
Procedure, shortened: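 Human umbilical vein endothelial cells co-cultured with PBMC under LPS stimulation, chemical exposure 24 h; cell-surface CD69 measured by ELISA and fitted in the positive direction versus DMSO.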

[17] = VALA_TUBHUV_Agonist_CellCount: Viability Assessment in the VALA Sciences human Umbilical Vein Endothelial Tubule Formation (TUBHUV) Agonism Assay (AID 2284309; active = hit-call score of the fitted dose curve at least 0.9, where 1 is the maximum)
Procedure, shortened: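 HUVEC co-cultured 1:3 with HDF for 3 days in 10 ng/ml VEGF, then compounds added in VEGF medium for a further 3 days (72 h). Nuclear-stain/CD31 imaging cell count. Positive-direction fit versus 0.1% DMSO vehicle.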

[18] = VALA_TUBIPS_Agonist_TubuleLength: VALA Sciences human iPS-derived Endothelial Tubule Formation (TUBIPS) Agonism Assay (AID 2284311; active = hit-call score of the fitted dose curve at least 0.9, where 1 is the maximum)
Procedure, shortened: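 Human iPS-derived endothelial cells were exposed to compound for 72 h. Tubule formation was imaged by high-content fluorescence and scored as gain of signal relative to DMSO vehicle (agonist mode).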

[19] = VALA_TUBHUV_Antagonist_CellCount: Viability Assessment in the VALA Sciences human Umbilical Vein Endothelial Tubule Formation (TUBHUV) Antagonism Assay (AID 2284310; active = hit-call score of the fitted dose curve at least 0.9, where 1 is the maximum)
Procedure, shortened: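 HUVEC co-cultured with HDF (1:3) 3 days in 10 ng/ml VEGF, then 3 days with compounds in VEGF medium. Fixed, nuclear stain and CD31 immunofluorescence, imaged; cell counts fitted versus 0.1% DMSO, loss of signal read as lower viability.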

Measured: AC50

Sequence of E-selectin (Homo sapiens) (P16581 whole entry, looked up): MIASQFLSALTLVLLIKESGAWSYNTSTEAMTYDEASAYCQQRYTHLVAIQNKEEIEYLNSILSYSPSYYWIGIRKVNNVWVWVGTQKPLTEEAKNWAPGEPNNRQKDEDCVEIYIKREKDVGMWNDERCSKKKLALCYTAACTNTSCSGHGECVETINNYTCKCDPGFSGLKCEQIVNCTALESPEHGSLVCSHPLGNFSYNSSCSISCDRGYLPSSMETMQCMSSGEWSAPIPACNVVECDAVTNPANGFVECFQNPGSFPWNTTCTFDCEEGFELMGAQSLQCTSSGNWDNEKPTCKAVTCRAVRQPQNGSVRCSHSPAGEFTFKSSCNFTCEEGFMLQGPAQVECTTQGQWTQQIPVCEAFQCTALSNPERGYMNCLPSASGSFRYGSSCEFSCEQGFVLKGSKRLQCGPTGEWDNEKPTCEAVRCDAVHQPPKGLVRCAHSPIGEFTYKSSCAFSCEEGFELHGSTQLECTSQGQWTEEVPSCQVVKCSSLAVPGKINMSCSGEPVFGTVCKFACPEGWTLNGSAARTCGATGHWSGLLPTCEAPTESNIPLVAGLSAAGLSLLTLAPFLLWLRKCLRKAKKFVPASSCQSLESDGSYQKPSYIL

CC1(c2ccc(Oc3ccccc3)cc2)OC(=O)N(Nc2ccccc2)C1=O (stereo not given)
inactive: [1] | [3] | [4] | [6] | [7] | [8]
active: [2] 5 µM | [5] 1.61 µM

O=C(O)COc1ccc(Cl)cc1Cl
inactive: [1] | [2] | [3] | [4] | [7] | [8]

CC[C@H](C)[C@H]1O[C@]2(C=C[C@@H]1C)C[C@@H]1C[C@@H](C/C=C(\C)[C@@H](O[C@H]3C[C@H](OC)[C@@H](O[C@H]4C[C@H](OC)[C@@H](O)[C@H](C)O4)[C@H](C)O3)[C@@H](C)/C=C/C=C3\CO[C@@H]4[C@H](O)C(C)=C[C@@H](C(=O)O1)[C@]34O)O2 (tested in a mixture with another compound)
inactive: [1] | [3] | [6]
active: [2] 3.4 µM | [5] 0.444 µM | [7] 7.55 µM | [8] 7.63 µM

CC(C)N(C(=O)COc1nnc(C(F)(F)F)s1)c1ccc(F)cc1
inactive: [1] | [2] | [3] | [4] | [5] | [6] | [7] | [8]

O=S1OCC2C(CO1)C1(Cl)C(Cl)=C(Cl)C2(Cl)C1(Cl)Cl (stereo not given)
inactive: [1] | [3] | [4] | [6] | [7] | [8]
active: [2] 13.1 µM | [5] 2.92 µM

O=C(O)C(F)(F)C(F)(F)C(F)(F)C(F)(F)C(F)(F)C(F)(F)C(F)(F)F
active: [14] 30 µM | [16] 0.609 µM | CD69, CD69 (gene 969) 220 nM and 30 µM
inactive: [9] | [10] | [11] | [12] | [13] | [14] | [15] | [16] | [1] | [2] | [3] | [4] | CD69, CD69 (gene 969) | [5] | [6] | [7] | [8]

CCC(C)(C)C(=O)OC1=C(c2ccc(Cl)cc2Cl)C(=O)OC12CCCCC2
inactive: [1] | [2] | [3] | [4] | [6] | [7] | [8]

COP(=S)(OC)Oc1ccc([N+](=O)[O-])cc1
inactive: [1] | [2] | [3] | [4] | [5] | [6] | [7] | [8]

COP(=O)(OC)OC=C(Cl)Cl
inactive: [7]
active: [1] 38.2 µM | [2] 40 µM | [3] 53.3 µM | [6] 13.3 µM | [8] 15 µM

CNC(=O)CSP(=S)(OC)OC
inactive: [1] | [2] | [3] | [4] | [5] | [6] | [7] | [8]

O=[N+]([O-])/N=C1\NCCN1Cc1ccc(Cl)nc1
inactive: [1] | [2] | [3] | [4] | [5] | [6] | [7] | [8]

O=S(=O)(O)C(F)(F)C(F)(F)C(F)(F)C(F)(F)C(F)(F)C(F)(F)C(F)(F)C(F)(F)F
active: [9] 30 µM and 8.71 µM | [11] 30 µM and 38.2 µM | [14] 45.3 µM [middle of 4 runs] | [2] 79.3 µM and 16 µM | [4] 2.09 µM | [7] 79.3 µM | [8] 73 µM
inactive: [9] | [10] | [12] | [13] | [15] | [16] | [1] | [3] | [4] | CD69, CD69 (gene 969) | [5] | [8] | [17] | [18]

Oc1cc(Cl)ccc1Oc1ccc(Cl)cc1Cl
inactive: [17] | [19]

CC1(C)C(C=C(Cl)Cl)C1C(=O)OC(C#N)c1ccc(F)c(Oc2ccccc2)c1 (stereo not given)
inactive: [1] | [2] | [3] | [4] | [6] | [7] | [8]
active: [5] 0.227 µM
